Results published in PubChem BioAssay (NCATS).
Inconclusive results are not listed. A number with no mark means an inactive call. Active and inactive are the calls of the source. Calls follow the shape of the dose curve; as a rule, active = well fitted inhibition curve with a large enough effect; inconclusive = small, poorly fitted or top-dose-only effect; inactive = flat fitted curve, though single readings scatter.

Test system: CP191
Assay: qHTS profiling for inhibitors of Plasmodium falciparum proliferation (AID 504749); also: nearly all actives have a fitted effect of over 60% in size;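 as to activity, negative = inhibition: 0% = DMSO vehicle and full inhibition = artemisinin control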
Conditions: P. falciparum in erythrocytes, SYBR Green DNA, 72 h; series mostly up to 12.8 µM; activity, negative = inhibition: at the top concentration
Method in brief: (§1)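 Each compound contacts P. falciparum-infected red blood cells for 72 h at 37 C; lysis buffer (Tris, EDTA, saponin, Triton X, SYBR Green I) is added and fluorescence measured next morning; values normalized to controls.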
Potency is read from the fitted curve at half-maximal effect.

| Structure (SMILES) | activity, negative = inhibition | Potency |
| --- | --- | --- |
| CC1(C)S[C@H]2C(NC(=O)[C@@H](N)c3ccc(O)cc3)C(=O)N2[C@@H]1C(=O)O (stereo partly specified) | 5.54% [at 28.7 µM] | – |
| CN(C)CCc1c[nH]c2ccc(CC3COC(=O)N3)cc12 (stereo unspecified) | 0.414% [at 28.7 µM] | – |
| C[C@@]12CCC(=O)C=C1C=CC1C2CC[C@]2(C)C1CC[C@@]21CCC(=O)O1 (stereo partly specified) | -7.55% [at 28.7 µM] | – |
| NC(CCC(=O)N[C@@H](CS)C(=O)NCC(=O)O)C(=O)O (stereo partly specified) | – | 8.91 µM (active) |
| CC(C)Oc1ccc2c(=O)cc(-c3ccccc3)oc2c1 | -27.8% [at 28.7 µM] | – |
| N[C@@H]1C(O)OC(CO)C(O)C1O (stereo partly specified) | 2% [at 28.7 µM] | – |
| CC(=O)[C@]1(O)CCC2C3C=C(Cl)C4=CC(=O)C5CC5[C@@]4(C)C3CC[C@]21C (stereo partly specified) | -2.98% [at 28.7 µM] | – |
| CO[C@]12C(COC(N)=O)C3=C(C(=O)C(C)=C(N)C3=O)N1CC1NC12 (stereo partly specified) | – | 0.891 µM (active) |
| COC1OC(CO)C(OC2OC(C(=O)O)C(OC3OC(COS(=O)(=O)O)C(OC4OC(C(=O)O)C(OC5OC(CO)C(OC6OC(C(=O)O)C(OC7OC(COS(=O)(=O)O)C(OC8OC(C(=O)O)=C[C@H](O)C8OS(=O)(=O)O)C(O)C7NC(C)=O)[C@@H](O)C6O)C(O)C5NC(C)=O)[C@@H](O)C4O)C(O)C3NC(C)=O)[C@@H](O)C2O)C(O)C1NC(C)=O (stereo partly specified) | – | 11.2 µM (active) |
| C[C@@]12C=CC(=O)C=C1CCC1C3CC(O)[C@@](O)(C(=O)CO)[C@]3(C)CC(O)[C@]12F (stereo partly specified) | 7.33% [at 28.7 µM] | – |
| CCC1OC(=O)C(C)[C@@H](O[C@H]2C[C@@](C)(OC)C(O)C(C)O2)C(C)[C@@H](O[C@@H]2OC(C)CC(N(C)C)C2O)[C@@](C)(O)CC(C)C(=O)[C@@H](C)C(O)[C@]1(C)O (stereo partly specified) | -26.4% [at 28.7 µM] | – |
| CC1C2CCC3C4CC=C5CC(N(C)C)CC[C@@]5(C)C4CC[C@@]32CN1C (stereo partly specified) | 7.6% [at 28.7 µM] | – |
| COC1CC(O[C@H]2/C(C)=C/CC3CC(C[C@]4(CCC(C)C(C5CCCCC5)O4)O3)OC(=O)[C@H]3C=C(C)/C(=N/O)C4OC/C(=C\C=C\[C@@H]2C)[C@@]43O)OC(C)C1O (stereo partly specified) | – | 10 µM (active) |
| CCC(C)C(=O)OC1CC(O)C=C2C=CC(C)C(CCC(O)CC(O)CC(=O)O)C21 (stereo unspecified) | -3.12% [at 28.7 µM] | – |
| OCC1OC(n2cnc3c(=S)nc[nH]c32)C(O)C1O (stereo unspecified) | -11.8% [at 28.7 µM] | – |

Test system: CP192
Assay: as above
Conditions: P. falciparum in erythrocytes, SYBR Green DNA, 72 h; series mostly up to 12.8 µM; activity, negative = inhibition: at the top concentration
Method in brief: as §1

| Structure (SMILES) | activity, negative = inhibition |
| --- | --- |
| CC1(C)S[C@H]2C(NC(=O)[C@@H](N)c3ccc(O)cc3)C(=O)N2[C@@H]1C(=O)O (stereo partly specified) | -4.98% [at 28.7 µM] |
| CN(C)CCc1c[nH]c2ccc(CC3COC(=O)N3)cc12 (stereo unspecified) | -10.2% [at 28.7 µM] |
| C[C@@]12CCC(=O)C=C1C=CC1C2CC[C@]2(C)C1CC[C@@]21CCC(=O)O1 (stereo partly specified) | 0.308% [at 28.7 µM] |
| CC(C)Oc1ccc2c(=O)cc(-c3ccccc3)oc2c1 | -6.83% [at 28.7 µM] |
| CCCCCCCCCc1ccc(OCCOCCOCCOCCOCCOCCOCCOCCOCCO)cc1 | -21.6% [at 28.7 µM] |
| CC(=O)O[C@@]1(C(C)=O)CCC2C3CC(C)C4=CC(=O)CC[C@@]4(C)C3CC[C@]21C (stereo partly specified) | -11.7% [at 28.7 µM] |
| CC(=O)OCC(=O)[C@@]12OC3(CCCC3)OC1CC1C3CCC4=CC(=O)C=C[C@@]4(C)[C@]3(F)C(O)C[C@]12C (stereo partly specified) | -9.46% [at 28.7 µM] |
| CC(=O)[C@]1(O)CCC2C3C=C(Cl)C4=CC(=O)C5CC5[C@@]4(C)C3CC[C@]21C (stereo partly specified) | -13.4% [at 28.7 µM] |
| COC1OC(CO)C(OC2OC(C(=O)O)C(OC3OC(COS(=O)(=O)O)C(OC4OC(C(=O)O)C(OC5OC(CO)C(OC6OC(C(=O)O)C(OC7OC(COS(=O)(=O)O)C(OC8OC(C(=O)O)=C[C@H](O)C8OS(=O)(=O)O)C(O)C7NC(C)=O)[C@@H](O)C6O)C(O)C5NC(C)=O)[C@@H](O)C4O)C(O)C3NC(C)=O)[C@@H](O)C2O)C(O)C1NC(C)=O (stereo partly specified) | -4.87% [at 28.7 µM] |
| C[C@@]12C=CC(=O)C=C1CCC1C3CC(O)[C@@](O)(C(=O)CO)[C@]3(C)CC(O)[C@]12F (stereo partly specified) | 0.33% [at 28.7 µM] |
| CCC1OC(=O)C(C)[C@@H](O[C@H]2C[C@@](C)(OC)C(O)C(C)O2)C(C)[C@@H](O[C@@H]2OC(C)CC(N(C)C)C2O)[C@@](C)(O)CC(C)C(=O)[C@@H](C)C(O)[C@]1(C)O (stereo partly specified) | -15.8% [at 28.7 µM] |
| CC1C2CCC3C4CC=C5CC(N(C)C)CC[C@@]5(C)C4CC[C@@]32CN1C (stereo partly specified) | 7.7% [at 28.7 µM] |
| COC1CC(O[C@H]2/C(C)=C/CC3CC(C[C@]4(CCC(C)C(C5CCCCC5)O4)O3)OC(=O)[C@H]3C=C(C)/C(=N/O)C4OC/C(=C\C=C\[C@@H]2C)[C@@]43O)OC(C)C1O (stereo partly specified) | -4.18% [at 28.7 µM] |
| CCC(C)C(=O)OC1CC(O)C=C2C=CC(C)C(CCC(O)CC(O)CC(=O)O)C21 (stereo unspecified) | 0.717% [at 28.7 µM] |
| OCC1OC(n2cnc3c(=S)nc[nH]c32)C(O)C1O (stereo unspecified) | 1.75% [at 28.7 µM] |

Test system: CP194
Assay: as above
Conditions: P. falciparum in erythrocytes, SYBR Green DNA, 72 h; series mostly up to 12.8 µM; activity, negative = inhibition: at the top concentration
Method in brief: as §1

| Structure (SMILES) | activity, negative = inhibition | Potency |
| --- | --- | --- |
| CC1(C)S[C@H]2C(NC(=O)[C@@H](N)c3ccc(O)cc3)C(=O)N2[C@@H]1C(=O)O (stereo partly specified) | 1.72% [at 28.7 µM] | – |
| CN(C)CCc1c[nH]c2ccc(CC3COC(=O)N3)cc12 (stereo unspecified) | -4.11% [at 28.7 µM] | – |
| C[C@@]12CCC(=O)C=C1C=CC1C2CC[C@]2(C)C1CC[C@@]21CCC(=O)O1 (stereo partly specified) | -3.56% [at 28.7 µM] | – |
| CC(C)Oc1ccc2c(=O)cc(-c3ccccc3)oc2c1 | -14.2% [at 28.7 µM] | – |
| CC(=O)O[C@@]1(C(C)=O)CCC2C3CC(C)C4=CC(=O)CC[C@@]4(C)C3CC[C@]21C (stereo partly specified) | 5.68% [at 28.7 µM] | – |
| N[C@@H]1C(O)OC(CO)C(O)C1O (stereo partly specified) | 15.8% [at 28.7 µM] | – |
| CC(=O)OCC(=O)[C@@]12OC3(CCCC3)OC1CC1C3CCC4=CC(=O)C=C[C@@]4(C)[C@]3(F)C(O)C[C@]12C (stereo partly specified) | -19.3% [at 28.7 µM] | – |
| CCC(=O)O[C@@]1(C(=O)CCl)C(C)CC2C3CCC4=CC(=O)C=C[C@@]4(C)[C@]3(F)C(O)C[C@]21C (stereo partly specified) | – | 15.1 µM (active) |
| CC(=O)[C@]1(O)CCC2C3C=C(Cl)C4=CC(=O)C5CC5[C@@]4(C)C3CC[C@]21C (stereo partly specified) | -1.07% [at 28.7 µM] | – |
| COC1OC(CO)C(OC2OC(C(=O)O)C(OC3OC(COS(=O)(=O)O)C(OC4OC(C(=O)O)C(OC5OC(CO)C(OC6OC(C(=O)O)C(OC7OC(COS(=O)(=O)O)C(OC8OC(C(=O)O)=C[C@H](O)C8OS(=O)(=O)O)C(O)C7NC(C)=O)[C@@H](O)C6O)C(O)C5NC(C)=O)[C@@H](O)C4O)C(O)C3NC(C)=O)[C@@H](O)C2O)C(O)C1NC(C)=O (stereo partly specified) | -1.79% [at 28.7 µM] | – |
| C[C@@]12C=CC(=O)C=C1CCC1C3CC(O)[C@@](O)(C(=O)CO)[C@]3(C)CC(O)[C@]12F (stereo partly specified) | 1.98% [at 28.7 µM] | – |
| CCC1OC(=O)C(C)[C@@H](O[C@H]2C[C@@](C)(OC)C(O)C(C)O2)C(C)[C@@H](O[C@@H]2OC(C)CC(N(C)C)C2O)[C@@](C)(O)CC(C)C(=O)[C@@H](C)C(O)[C@]1(C)O (stereo partly specified) | -0.979% [at 28.7 µM] | – |
| CC1C2CCC3C4CC=C5CC(N(C)C)CC[C@@]5(C)C4CC[C@@]32CN1C (stereo partly specified) | -1.27% [at 28.7 µM] | – |
| COC1CC(O[C@H]2/C(C)=C/CC3CC(C[C@]4(CCC(C)C(C5CCCCC5)O4)O3)OC(=O)[C@H]3C=C(C)/C(=N/O)C4OC/C(=C\C=C\[C@@H]2C)[C@@]43O)OC(C)C1O (stereo partly specified) | -9.53% [at 28.7 µM] | – |
| CCC(C)C(=O)OC1CC(O)C=C2C=CC(C)C(CCC(O)CC(O)CC(=O)O)C21 (stereo unspecified) | -1.88% [at 28.7 µM] | – |
| OCC1OC(n2cnc3c(=S)nc[nH]c32)C(O)C1O (stereo unspecified) | -12.3% [at 28.7 µM] | – |
